The values that follow come from ChEMBL document CHEMBL4808148, “HDAC6 screening dataset using tau-based substrate in an enzymatic assay yields selective inhibitors and activators” (2021).

“And” between values parts separate entries of the source, which are not always exact repeats. Equal values may be shown once. The whole screen tested about 5,600 compounds, of which about 390 (7%) showed an effect of 50% or more. The entries come from a sample that favours strong results as a whole.

The test deals with T1, Protein deacetylase HDAC6 (Homo sapiens) (UniProt Q9UBN7).
T1 sequence (whole entry): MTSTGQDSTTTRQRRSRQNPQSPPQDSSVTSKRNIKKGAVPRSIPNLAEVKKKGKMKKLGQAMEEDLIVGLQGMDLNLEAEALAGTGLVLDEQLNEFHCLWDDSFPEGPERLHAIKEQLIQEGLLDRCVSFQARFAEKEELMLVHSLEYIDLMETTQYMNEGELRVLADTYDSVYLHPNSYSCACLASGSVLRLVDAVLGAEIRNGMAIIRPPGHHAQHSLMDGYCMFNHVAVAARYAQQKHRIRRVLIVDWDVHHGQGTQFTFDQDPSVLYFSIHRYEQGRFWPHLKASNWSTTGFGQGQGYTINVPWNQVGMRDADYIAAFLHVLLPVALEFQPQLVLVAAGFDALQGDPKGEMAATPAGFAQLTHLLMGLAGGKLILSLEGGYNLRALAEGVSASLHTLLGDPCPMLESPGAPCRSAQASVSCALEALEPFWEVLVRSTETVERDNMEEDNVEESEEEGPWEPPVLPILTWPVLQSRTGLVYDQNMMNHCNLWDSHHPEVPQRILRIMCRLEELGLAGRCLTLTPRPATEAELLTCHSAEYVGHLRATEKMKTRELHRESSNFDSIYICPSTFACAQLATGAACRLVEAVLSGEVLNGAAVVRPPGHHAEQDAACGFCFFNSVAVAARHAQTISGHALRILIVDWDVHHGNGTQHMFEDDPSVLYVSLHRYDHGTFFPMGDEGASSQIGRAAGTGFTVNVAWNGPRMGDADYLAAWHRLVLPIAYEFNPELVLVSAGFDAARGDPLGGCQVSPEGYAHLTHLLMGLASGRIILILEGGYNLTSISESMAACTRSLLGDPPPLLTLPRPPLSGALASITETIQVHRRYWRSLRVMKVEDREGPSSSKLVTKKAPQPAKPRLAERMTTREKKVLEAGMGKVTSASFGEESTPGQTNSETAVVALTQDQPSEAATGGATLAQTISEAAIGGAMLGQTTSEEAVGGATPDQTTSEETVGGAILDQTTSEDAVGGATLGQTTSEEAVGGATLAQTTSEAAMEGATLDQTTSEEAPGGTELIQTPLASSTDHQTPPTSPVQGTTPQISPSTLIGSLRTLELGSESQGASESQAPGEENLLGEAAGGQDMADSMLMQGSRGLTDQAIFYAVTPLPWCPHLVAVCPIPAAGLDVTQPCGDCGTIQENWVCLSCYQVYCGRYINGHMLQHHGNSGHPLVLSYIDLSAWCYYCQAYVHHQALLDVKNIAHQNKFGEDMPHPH
The settings on record: at 10 µM.
As a reminder, the inhibition is the relative decrease from the control value, in per cent. In the case of `O=C(O)CNC(=O)c1c(O)c2ccccc2n(Cc2ccccc2)c1=O`, the inhibition stood at 81.7%. The same measure for `CC1=C(O)C(=O)[C@@H]2O[C@@H]2C1=O`: -8.14%; for `C[C@]12C=CC(=O)C=C1CC[C@@H]1[C@@H]2[C@@H](O)C[C@@]2(C)[C@H]1CC[C@]2(O)C(=O)COP(=O)(O)O`: 22.1%; for `COc1cc(C(=O)c2c(C)oc3c(O)c(OC)ccc23)cc(OC)c1OC`: 31.9%. As for `Fc1ccccc1CNCc1ccc(-c2ccnc3[nH]ccc23)cc1`, the inhibition was determined as 44.7%.

`CO/N=C(\C(=O)N[C@@H]1C(=O)N2C(C(=O)O)=C(CSC(=O)c3ccco3)CS[C@H]12)c1csc(N)n1`: the inhibition is 22.4%. For `C=C1C(=O)O[C@@H]2[C@H]3C(C)=CC[C@@]34O[C@@]4(C)CC[C@@H]12`, the inhibition was found to be 51%. On to `O=C1C(=Cc2cccnc2)C(=O)c2ccccc21`, for which the inhibition amounted to 27.6%. Consider `CCCCN(CC)c1c([N+](=O)[O-])cc(C(F)(F)F)cc1[N+](=O)[O-]`, for which the inhibition turned out to be 10.6%. Next, `c1ccc2c(c1)Nc1ccccc1S2`: 74.6%. Next, `O=C(/C=C/c1ccc2ccc(C(F)(F)F)cc2n1)c1ccncc1`: 36.8%.

For the molecule `COC(=O)c1ccc(N2CCN(C)CC2)c(NC(=O)c2cccc(OC)c2)c1`, the inhibition came out at 5.02%. The same measure for `O=C(COc1cccc2c(=O)[nH]ccc12)c1ccccc1`: 65.9%; for `N[C@H](C(=O)O)[C@@H]1CC(Cl)=NO1`: 2.38%; for `CCOc1ccc(S(=O)(=O)O)c2cccnc12`: 102%. The same measure for `Cc1ccc(Cl)c(OCC(O)CNC(C)(C)C)c1` (configuration not stated): 14.8%. As for `CC(C)(C)NCC(O)COc1cc(Cl)ccc1Cl` (configuration not stated), the inhibition is 2.55%. Regarding `CC(C)(C(=O)O)c1ccc(C(=O)CCCN2CCC(OC(c3ccccc3)c3ccccc3)CC2)cc1`, the inhibition turned out to be 3.08%. The same measure for `COC(=O)[C@H](CC(C)C)NC(=O)[C@H](N)CC(C)C`: 10.2%; for `O=C(O)CC(S)C(=O)O` (configuration not stated): 18.6%; for `COC1/C=C/OC2(C)Oc3c(C)c(O)c4c(O)c(c(/C=N/N=C/N5CCCCC5)c(O)c4c3C2=O)NC(=O)/C(C)=C\C=C\C(C)C(O)C(C)C(O)C(C)C(OC(C)=O)C1C` (configuration not stated): 5.78%. On to `Nc1c(S(=O)(=O)O)cc(Nc2cccc3ccccc23)c2c1C(=O)c1ccccc1C2=O`, for which the inhibition was 30.6%. `CN(C)C(=O)CCSC(SCCC(=O)O)c1cccc(/C=C/c2ccc3ccc(Cl)cc3n2)c1` (configuration not stated): the inhibition was 10.8%. Take `CCOC(=O)[C@H](Cc1ccc([N+](=O)[O-])cc1)NC(=O)c1ccccc1`: the inhibition was 14.4%.

With `COc1cn(-c2ccc(-n3cccn3)cc2F)nc(-c2ccnn2-c2ccccc2)c1=O`, the inhibition is 0%. In the case of `CC(=O)Oc1ccccc1C(=O)Nc1ncc([N+](=O)[O-])s1`, the inhibition was 103%. For `Nc1nc(F)nc2c1ncn2[C@@H]1O[C@H](COP(=O)(O)O)[C@@H](O)[C@@H]1O`, the inhibition was determined as -4.37%. For the molecule `Cn1cc(-c2ccc(F)c(C(F)(F)F)c2)nc1C1CCN(c2ncnc3[nH]ncc23)CC1`, the inhibition came out at 24%.

`C[C@@H]([C@H](O)c1ccccc1)N(C)C`: the inhibition amounted to -0.94%. The same measure for `CC(C)(C)c1[nH]cnc1/C=c1\[nH]c(=O)/c(=C/c2ccccc2)[nH]c1=O`: 77.4%; for `COC1(C[S+]([O-])c2ccccc2)CCN(CCc2c[nH]c3ccc(F)cc23)CC1` (configuration not stated): 4.5%. In the case of `O=C(O)[C@@H](O)[C@@H](O)[C@H](O)[C@@H](O)C(=O)O`, the inhibition worked out at 1.05%. Turning to `CS(=O)(=O)CS(=O)(=O)OCCCl`, the inhibition turned out to be 9.47%.

On to `COc1ncc(-c2ccc3c(Nc4cc(Oc5cc(F)cc(F)c5)cc(C(=O)O)c4)c(S(=O)(=O)NC4CC4)cnc3c2)c(OC)n1`, for which the inhibition was determined as 12.8%. As for `CCC(CC)n1ccc2c(C(=O)NCc3c(C)cc(C)[nH]c3=O)cc(C#N)cc21`, the inhibition was determined as 15.2%. The same measure for `Cc1cc(/C=c2/sc3nc4ccccc4n3c2=O)c(C)n1-c1ccccc1`: -0.72%; for `Cc1cccc(/C=N/Nc2cc(N3CCOCC3)n3nc(-c4ccncc4)cc3n2)c1`: -1.46%. Turning to `O=C(O)c1ccc(N2N=C(Cc3ccccc3)/C(=C\c3ccc(-c4ccccc4F)o3)C2=O)cc1`, the inhibition stood at 5.2%. Next, `Cc1[nH]cnc1-c1ccc(Cl)cc1`: 80.5%; `CC(C)c1cccc2c1OC(C(C)C)C(=S)N2CC(=O)O` (configuration not stated): 33%; `Cc1c(C(=O)Nc2ccc(N3CCC(N4CCOCC4)CC3)c(C#N)c2)cnn1-c1ccc(Cl)cc1`: 9.57%. Next, `CNC(=O)Oc1cccc2ccccc12`: 25.3%. As for `CNC(=O)COC(=O)NCCC1CCN(c2cccc(C)n2)CC1`, the inhibition was found to be 23.1%.

On to `CC(C)Oc1ccc(-c2nc(-c3cccc4c3CCC4NCCC(=O)O)no2)cc1C#N` (configuration not stated), for which the inhibition stood at 25.6%.

As to `Cc1cccc(C)c1NC(=O)CN1CCCCCC1`, the inhibition came out at 16.5%.

With `CCCC[C@H](NC(C)=O)C(=O)N[C@H]1CC(=O)NCCCC[C@@H](C(=O)O)NC(=O)[C@H](Cc2c[nH]c3ccccc23)NC(=O)[C@H](CCCNC(=N)N)NC(=O)[C@@H](Cc2ccccc2)NC(=O)[C@H](Cc2c[nH]cn2)NC1=O`, the inhibition is 38.5%.

For the molecule `CC(C)(C)Nc1nc(Nc2ccc(C(N)=O)cc2)cc(N)c1C#N`, the inhibition is 26.8%. The same measure for `O=C(O)c1cc(/N=N/c2ccc(O)c(C(=O)O)c2)ccc1O`: 98.2%. Next, `O=C(O[C@H]1[C@H](OC(=O)c2cccnc2)[C@@H](OC(=O)c2cccnc2)[C@H](OC(=O)c2cccnc2)[C@@H](OC(=O)c2cccnc2)[C@H]1OC(=O)c1cccnc1)c1cccnc1`: -5.99%; `CCC(=O)c1ccc(OCC(O)CN2CCN(c3ccccc3)CC2)cc1` (configuration not stated): 19.9%; `Oc1ncc(N(CCCl)CCCl)c(O)n1`: 2.6%.

`CC(C)CN(C[C@@H](OP(=O)(O)O)[C@H](Cc1ccccc1)NC(=O)O[C@H]1CCOC1)S(=O)(=O)c1ccc(N)cc1`: the inhibition is 7.63%. Next, `C/C(=N\NC(=N)N)c1cc(NC(=O)CCCCCCCCC(=O)Nc2cc(/C(C)=N/NC(=N)N)cc(/C(C)=N/NC(=N)N)c2)cc(/C(C)=N/NC(=N)N)c1`: 77.6%; `CO[C@@H](C(=O)N1Cc2[nH]nc(NC(=O)c3ccc(N4CCN(C)CC4)cc3)c2C1)c1ccccc1`: 21.1%. The same measure for `OC[C@H]1O[C@H](O[C@H]2O[C@H](CO)[C@@H](O)[C@H](O)[C@H]2O)[C@H](O)[C@@H](O)[C@@H]1O`: -9.27%.

As to `COc1cc(NC(=O)c2ccccn2)ccc1Cl`, the inhibition was found to be 101%. Next, `CN(Cc1cccc(-c2ccccc2)c1)C(=O)Oc1ccc(-c2ccc(C(N)=O)cc2)cc1`: 25.7%; `C[C@H](/C=C/[C@H](C)C(C)(C)O)[C@H]1CC[C@H]2/C(=C/C=C3C[C@@H](O)C[C@H](O)C3)CCC[C@]12C`: 9.32%; `O=[N+]([O-])c1cc(Cl)ccc1S(=O)(=O)c1ccccc1`: 13.8%. The same measure for `C[S+](CC[C@H](N)C(=O)[O-])C[C@H]1O[C@@H](n2cnc3c(N)ncnc32)[C@H](O)[C@@H]1O` (some centres not stated): 5.35%; for `Cc1ccc(-c2csc(NC(=O)c3ccccc3)n2)c(C)c1`: 61.3%. The same measure for `CC1=C[C@H](O)CC(C)(C)[C@H]1/C=C/C(C)=C/C=C/C(C)=C/C=C/C=C(C)/C=C/C=C(C)/C=C/C1=C(C)C[C@@H](O)CC1(C)C`: 5.04%. Regarding `N=C(Nc1ccccc1)c1cccs1`, the inhibition was 37.1%. The same measure for `O=C(NCc1cccc(O)c1)Nc1nc(-c2ccncc2)cs1`: 3.24% and 13.9%.

For the molecule `O=c1c(O)c(-c2ccc(O)c(O)c2)oc2cc(O)cc(O)c12`, the inhibition is 98.5%. Regarding `CC(CC(c1ccccc1)c1ccccc1)NC(C)(C)C` (configuration not stated), the inhibition came out at 13.9%. Next, `C[C@@H]1CN(CCCn2c3ccccc3c3ccccc32)C[C@H](C)N1`: 1.8%.
